This passage reports max response and Potency results from PubChem BioAssay (NCATS).

Structures are written as SMILES. Values joined by “and” are separate entries in the source; they are usually repeats but may differ in a detail not shown here. Equal entries are not always repeated. Inconclusive results are not listed. Values without a mark were called inactive. Active and inactive are the calls of the source. Calls come from the whole dose curve; as a rule, active = well fitted curve in the direction sought with a large enough effect; inconclusive = small, poorly fitted or top-dose-only effect, or another doubt; inactive = no such curve, though single readings can be large or run the other way.
% is set by controls: 0 for no effect and ±100 for the full control effect; potency is the fitted concentration of half-maximal effect.

The experiment is described as follows: qHTS Assay for Identifying Gametocytocidal Compounds (AID 743244).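 For max response: actives lower the fluorescent signal which means gametocytes are killed.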 Conditions: P. falciparum 3D7 stage III-V gametocytes, alamarBlue, 72 h; max response: stronger effect = lower value. From the text: Malaria cases and deaths have dropped 50% in 29 countries since 2000 due to the combined effects of long-lasting insecticidal bednets, indoor residual spraying, and artemisinin-based combination therapies (ACTs). This success has raised hopes for malaria eradication and consequently stimulated interest in developing new reagents that block gametocyte transmission such as novel and safe gametocytocidal drugs. However, previous drug development efforts have focused primarily on the asexual parasites that cause symptoms, but not malaria transmission. Consequently, patients can remain infectious for weeks after the clearance of asexual parasites and clinical symptoms. To be transmitted from person to person via a mosquito, the parasites must switch from asexual to sexual development and produce male and female gametocytes. Malaria gametocytes consist of five stages (I, II, III, IV and V). The late stage gametocytes (III, IV and V) are difficult to be cultured in vitro and the long lifespan of mature gametocytes allows them being transmitted from host to mosquitoes unless they are completely eliminated by gametocytocidal agents. To identify gametocytocidal compounds which are capable of killing late stage P. falciparum gametocytes, a high throughput gametocyte viability assay was employed. This assay uses oxidoreduction indicator, alamarBlue, as a general measure of metabolic activity of gametocytes. Within live cells, the nonfluorescent resazurin is reduced to resorufin, a bright red fluorescence dye. Fluorescence decreases upon treatment of gametocytocidal compounds. P. falciparum gametocyte (3D7 strain) was used in this study.
The 1536-well gametocycidal viability assay was based on the previous method of Tanaka et al. Stage III-V gametocytes were tested against three compound libraries, including 4265 compounds from NCGC pharmaceutical collection, 400 from Malaria Box library, and 550 from an internal collection of kinase inhibitors. Briefly, 2.5 ul/well incomplete medium was dispensed into each well of 1,536-well plates using the Multidrop Combi followed by 23 nl compound transferring using the NX-TR Pintool (WAKO Scientific Solutions, San Diego, CA). Then, 2.5 ul/well of gametocytes was dispensed with a seeding density of 20,000 cells/well using the Multidrop Combi. The assay plates were incubated for 72 h at 37C with 5% CO2. After addition of 5 ul/well of 2X AlamarBlue dye (Life Technologies, cat. no. DAL1100), the plates were incubated for 24 h at 37C with 5% CO2 and then were read in a fluorescence detection mode (Ex = 525 nm, Em = 598 nm) on a ViewLux plate reader (PerkinElmer).
(In general: In qHTS, concentration-response curves come from the screen itself.)
With `CC(C)NC[C@H](O)COc1cccc2[nH]ccc12`, the max response is 4.63%.

As to `O=C(O)Cc1ccc(-c2ccccc2)cc1`, the max response is -0.327%.

Turning to `O=[N+]([O-])c1ccc2c(c1)S(=O)(=O)C=C2`, the Potency is 1000 nM (active).

On to `N.N.N.N.N.N.N.N.N.N.N.N.N.N.O.O.[Ru+4].[Ru+5].[Ru+5]`, for which the Potency is 935 nM (active).

Take `CC1OC1P(=O)(O)O` (stereo not given): the max response was -9.6%.

Regarding `C#C[C@]1(O)CC[C@H]2[C@@H]3CCC4=Cc5oncc5CC4(C)[C@H]3CCC21C` (stereo not given in full), the max response is 25.1%.

For `O=C(CCN1CCN(CCO)CC1)N1c2ccccc2Sc2ccc(C(F)(F)F)cc21`, the max response was -4.95%.

`CC(=O)SCC(CC(=O)c1ccc(C)cc1)C(=O)O` (stereo not given): the max response was 17.7%.

Regarding `C[C@@H](CN1CCC(Cc2ccccc2)CC1)[C@@H](O)c1ccc(O)cc1`, the max response is 31%.

With `Brc1c(Br)c(Br)c2n[nH]nc2c1Br`, the max response was 10.7%.

`O=c1cc(-c2ccccc2)oc2ccccc12`: the max response was 7.39%.

As for `NCCSSCCN`, the max response was 3.62%.

As for `O=C(c1ccc(Cl)cc1)N1CCN(c2ccc([N+](=O)[O-])c3ncccc23)CC1`, the max response was -0.851%.

`NC(=O)C(=O)O`: the max response was 24.1%.

As to `CN1CCc2cccc3c2C1Cc1ccc(O)c(O)c1-3` (stereo not given), the Potency was 562 nM (active).

Turning to `S=C(S)OC1CC2CC1C1CCCC21` (stereo not given), the max response was 22.6%.

For `CCN1/C(=C/C(C)=O)Sc2ccc(OC)cc21`, the max response is 22.2%.

For `CCN(CC)c1ncnc2c1ncn2[C@@H]1O[C@H](COP(=O)(O)OP(=O)(O)C(Br)(Br)P(=O)(O)O)[C@@H](O)[C@H]1O`, the max response was -1.02%.

For the molecule `O=C(Nc1cccc(C(=O)Nc2ccc(S(=O)(=O)O)c3cc(S(=O)(=O)O)cc(S(=O)(=O)O)c23)c1)Nc1cccc(C(=O)Nc2ccc(S(=O)(=O)O)c3cc(S(=O)(=O)O)cc(S(=O)(=O)O)c23)c1`, the max response was -0.217%.

For the molecule `Oc1cc(O)cc(/C=C/c2ccc(O)c(O)c2)c1`, the max response was 42.8%.

On to `CO[C@@]1(NC(=O)Cc2cccs2)C(=O)N2C(C(=O)O)=C(COC(N)=O)CS[C@@H]21`, for which the max response is -0.875% and -15%.

`CCCSc1ccc2nc(NC(=O)OC)[nH]c2c1`: the max response was 0.499%.

For `CC1(C)S[C@@H]2[C@H](NC(=O)[C@H](N)c3ccc(O)cc3)C(=O)N2[C@H]1C(=O)O`, the max response is 4.64% and 10.7%.

Consider `C=CC(=O)c1ccc(CCCCCC)cc1`, for which the max response was 6.31%.

Turning to `c1ccc(-c2ccccn2)nc1`, the max response was 29.6%.

In the case of `Nc1nc2ccc([N+](=O)[O-])cc2s1`, the max response was 8.79%.

Regarding `N=c1ccn2c(n1)O[C@H]1[C@H](O)[C@@H](CO)O[C@H]12`, the max response is 8.89%.

As to `CC(=O)O[C@H]1C[C@@]2(C)[C@@H](C[C@@H](O)[C@H]3[C@@]4(C)CC[C@@H](O)[C@@H](C)[C@@H]4CC[C@@]32C)/C1=C(\CCC=C(C)C)C(=O)O`, the max response was -4.85%.

As to `C=CC(N)CCC(=O)O` (stereo not given), the max response was -1.49% and -10.7%.

As for `CN(C)c1ccc(N=NS(=O)(=O)O)cc1`, the Potency was 35500 nM (active).

As to `O=C1C(SCCO)=C(SCCO)C(=O)c2ccccc21`, the Potency is 1410 nM (active).

Turning to `NO`, the max response was -10.7%.

Regarding `CC(C(=O)O)c1ccc(C(=O)c2cccs2)cc1` (stereo not given), the max response is 13.3%.

`N=C(N)SCCc1ccc(CCSC(=N)N)cc1`: the max response was 24%.

For the molecule `O=[N+]([O-])c1ccc(CSc2ncnc3c2ncn3[C@@H]2O[C@H](CO)[C@@H](O)[C@H]2O)cc1`, the max response is 17.7%.

As to `C[C@@H](NC(=O)/C(C#N)=C/c1ccc(O)c(O)c1)c1ccccc1`, the max response was 3.77%.

Consider `C=C(Nc1ccc(OCC)cc1)Nc1ccc(OCC)cc1`, for which the max response is 14.6% and 14.3%.

For `Cc1ccc(S(=O)(=O)/C=C/C#N)cc1`, the Potency is 3550 nM (active).

In the case of `CCCCCCCCCCCC(=O)[O][Sn]([CH2]CCC)([CH2]CCC)[O]C(=O)CCCCCCCCCCC`, the max response was -1.72%.

As to `C=CCCCCCCCCC(=O)O`, the max response was 8%.
